Test results: PubChem BioAssay (NCATS)
Results filed as inconclusive are left out. The source made the active and inactive calls. Calls come from the whole dose curve; as a rule, active = well fitted cell-killing curve with a large enough effect; inconclusive = small, poorly fitted or top-dose-only effect, or effect the other way; inactive = flat fitted curve, though single readings scatter.

What was measured:
Test in all cases: Primary qHTS to identify gynecologic anti-cancer compounds using libraries of approved drugs and bioactive compounds (AID 1345084); note: nearly all actives have a fitted effect of over 55% in size
Settings in all cases: Gynecologic cancer cell panel viability, ATPlite luminescence, 48 h; series mostly up to 57.5 µM
SKOV3 = system: SKOV3
Summary of the method: (§1)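 Cytotoxicity screen measuring ATP content by luciferase luminescence. Each compound is applied at five concentrations for 48 h at 37 C with 5% CO2.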

Tov-21-G = system: Tov-21-G
Summary of the method: as §1

Tov112D = system: Tov112D
Summary of the method: as §1
% is set by controls: 0 for no effect and ±100 for the full control effect.

CC/C=C/C(O)C(O)C1=C(C)C(=O)C2(O1)C(=O)NC(OC)(C(=O)c1ccccc1)C2O (stereo not drawn)
inactive: Potency (SKOV3) | Potency (Tov-21-G) | Potency (Tov112D)

CC1CCC2C(C)(C)[C@H](O)CC[C@]2(C)C12Cc1c(O)cc3c(c1O2)CN(C(CCC(=O)O)C(=O)O)C3=O (stereo partly drawn)
inactive: Potency (SKOV3) | Potency (Tov-21-G) | Potency (Tov112D)

COC(=O)C1=COC(O[C@@H]2O[C@H](CO)[C@@H](O)[C@H](O)[C@H]2O)[C@@H]2[C@@](C)(O)[C@@H](OC(=O)/C=C/c3ccccc3)C[C@]12O (stereo partly drawn)
inactive: Potency (SKOV3) | Potency (Tov-21-G) | Potency (Tov112D)

COc1cnc(-c2ccc(Cn3c(CC(C)(C)C(=O)O)c(SC(C)(C)C)c4cc(OC[C@@H]5Cc6ccccc6N5C(C)=O)ccc43)cc2)nc1
inactive: Potency (SKOV3) | Potency (Tov-21-G) | Potency (Tov112D)

CC(=O)O[C@@H]1CC2C(C)(C)C(=O)C=C[C@]2(C)C2CC[C@]3(C)C(=CC(=O)[C@@H]3c3ccoc3)[C@@]21C (stereo partly drawn)
inactive: Potency (SKOV3) | Potency (Tov-21-G) | Potency (Tov112D)

C[C@@H]1O[C@@H](O[C@H]2[C@@H]3C=CO[C@@H](O[C@@H]4O[C@H](CO)[C@@H](O)[C@H](O)[C@H]4O)[C@@H]3[C@@]3(CO)O[C@@H]23)[C@H](O)[C@H](OC(=O)/C=C/c2ccc(O)cc2)[C@H]1OC(=O)/C=C/c1ccc(O)cc1
inactive: Potency (SKOV3) | Potency (Tov-21-G) | Potency (Tov112D)

Fc1cccc(CN(C2=NCCN2)c2c(Cl)cccc2Cl)c1
inactive: Potency (SKOV3) | Potency (Tov-21-G) | Potency (Tov112D)

C=C1CCC2[C@](C)(CO)CCC[C@@]2(C)[C@@H]1CCC1=CCOC1=O (stereo partly drawn)
inactive: Potency (SKOV3) | Potency (Tov-21-G) | Potency (Tov112D)

CNC(=O)c1ccc2c(c1)CCO[C@H]2CCN1CCN(c2ccc(C(N)=O)cc2)CC1
inactive: Potency (SKOV3) | Potency (Tov-21-G) | Potency (Tov112D)

COc1cc(C2Oc3c(OC)cc(/C=C/C(=O)OC4CC(O)(C(=O)O)CC(O)C4O)cc3C2CO)ccc1O (stereo not drawn)
inactive: Potency (SKOV3) | Potency (Tov-21-G) | Potency (Tov112D)

CC1(C)CC=C(c2cnc3ccccc3c2)c2cc(C(=O)Nc3ccc(C(=O)O)cc3)ccc21
inactive: Potency (SKOV3) | Potency (Tov-21-G) | Potency (Tov112D)

CC(C)c1ccc2c(c1)CCC1[C@](C)(C(=O)O)CCC[C@]21C (stereo partly drawn)
inactive: Potency (SKOV3) | Potency (Tov-21-G) | Potency (Tov112D)

Cc1[nH]c2ccccc2c1CC(=O)N[C@@H](Cc1ccccc1)C(=O)N(C)c1ccccc1
inactive: Potency (SKOV3) | Potency (Tov-21-G) | Potency (Tov112D)

C[C@@H]1C[C@@H](O)[C@@]2(CO)C(CO)=CCC[C@@H]2[C@@]12C[C@@H](c1ccoc1)OC2=O
inactive: Potency (SKOV3) | Potency (Tov-21-G) | Potency (Tov112D)

C[C@@H]1O[C@@H](O[C@@H]2[C@@H](O)[C@H](O[C@H]3[C@H](O[C@H]4CC[C@@]5(C)C(CC[C@]6(C)C5CC=C5[C@@H]7CC(C)(C)CC[C@]7(C(=O)O[C@@H]7O[C@H](CO)[C@@H](O)[C@H](O)[C@H]7O)CC[C@]56C)C4(C)C)O[C@H](C(=O)O)[C@@H](O)[C@@H]3O)OC[C@H]2O)[C@H](O)[C@H](O)[C@H]1O (stereo partly drawn)
inactive: activity change, negative = cytotoxicity (SKOV3) 20.4% [at 11.6 µM] | activity change, negative = cytotoxicity (Tov-21-G) 1.4% [at 11.6 µM] | activity change, negative = cytotoxicity (Tov112D) 6.86% [at 11.6 µM]

Cc1ccc(Cl)cc1N(CC(=O)Nc1c(F)cccc1F)S(C)(=O)=O
inactive: Potency (SKOV3) | Potency (Tov-21-G) | Potency (Tov112D)

COc1ccc(C2C(C(=O)O)C(C(=O)O)C2c2ccc(OC)cc2O[C@@H]2O[C@H](CO)[C@@H](O)[C@H](O)[C@H]2O)c(O[C@@H]2O[C@H](CO)[C@@H](O)[C@H](O)[C@H]2O)c1 (stereo partly drawn)
inactive: Potency (SKOV3) | Potency (Tov-21-G) | Potency (Tov112D)

Cc1cn(C[C@H](N)C(=O)O)c(=O)n(Cc2ccsc2C(=O)O)c1=O
inactive: Potency (SKOV3) | Potency (Tov-21-G) | Potency (Tov112D)

C/C=C1\[C@H](O[C@@H]2O[C@H](CO)[C@@H](O)[C@H](O)[C@H]2O)OC=C(C(=O)OCCc2ccc(O)cc2)[C@H]1CC(=O)OCCc1ccc(O)cc1
inactive: Potency (SKOV3) | Potency (Tov-21-G) | Potency (Tov112D)

C=C(CCO)C(=O)OCC1OCC(OC(=O)C(=C)CCO[C@@H]2O[C@H](CO)[C@@H](O)[C@H](O)[C@H]2O)C(O)C1O (stereo partly drawn)
inactive: Potency (SKOV3) | Potency (Tov-21-G) | Potency (Tov112D)

CCC/C=C1\OC(=O)C2=C1CCC(O)C2O (stereo not drawn)
inactive: Potency (SKOV3) | Potency (Tov-21-G) | Potency (Tov112D)

COc1ccc(CC(=O)NCc2ccccc2-c2ccccc2C(=O)NCCc2cccnc2)cc1
inactive: Potency (SKOV3) | Potency (Tov-21-G) | Potency (Tov112D)

COc1ccc(OC2OC(CO[C@@H]3O[C@@H](C)[C@H](O)[C@@H](O)[C@H]3O)C(O)C(O)C2O)cc1OC (stereo partly drawn)
inactive: Potency (SKOV3) | Potency (Tov-21-G) | Potency (Tov112D)

COC(=O)c1ccc(OC)cc1O[C@@H]1O[C@H](CO[C@@H]2OC[C@@H](O)[C@H](O)[C@H]2O)[C@@H](O)[C@H](O)[C@H]1O
inactive: Potency (SKOV3) | Potency (Tov-21-G) | Potency (Tov112D)

COc1ccc(-n2[nH]c3c(cnc4ccccc43)c2=O)cc1
inactive: Potency (SKOV3) | Potency (Tov-21-G) | Potency (Tov112D)

Nc1nc(COC(=O)c2ccc([N+](=O)[O-])cc2)nc(Nc2ccccc2)n1
inactive: Potency (SKOV3) | Potency (Tov-21-G) | Potency (Tov112D)

C=C(C(=O)O)[C@H]1C[C@]2(C)C(=O)CC[C@]23O[C@H]1C[C@@H]3C
inactive: Potency (SKOV3) | Potency (Tov-21-G) | Potency (Tov112D)

Cc1nnc(-c2ccc3occ(-c4ccc(S(C)=O)cc4)c3c2)o1 (stereo not drawn)
inactive: Potency (SKOV3) | Potency (Tov-21-G) | Potency (Tov112D)

COC(=O)[C@H](c1ccccc1Cl)N1CCC2SC(=O)C=C2C1 (stereo partly drawn)
inactive: Potency (SKOV3) | Potency (Tov-21-G) | Potency (Tov112D)

C[C@@H]1O[C@@H](O[C@H]2[C@H](OC(=O)[C@]34CCC(C)(C)C[C@H]3C3=CCC5[C@@]6(C)C[C@@H](O)[C@@H](O[C@@H]7O[C@H](CO)[C@@H](O)[C@H](O)[C@H]7O)[C@@](C)(CO)C6[C@H](O)C[C@@]5(C)[C@]3(C)CC4)OC[C@H](O)[C@@H]2O)[C@H](O)[C@H](O[C@@H]2OC[C@](O)(CO)[C@H]2O)[C@H]1O[C@@H]1OC[C@@H](O)[C@H](O[C@H]2O[C@H](C)[C@@H](O)[C@H](O)[C@@H]2O)[C@H]1O (stereo partly drawn)
inactive: activity change, negative = cytotoxicity (SKOV3) 3.05% [at 6.55 µM] | activity change, negative = cytotoxicity (Tov-21-G) -0.147% [at 6.55 µM] | activity change, negative = cytotoxicity (Tov112D) 7.72% [at 6.55 µM]

Cc1ncc(NC(=O)c2ccc(CN3CCN(C)CC3)c(C(F)(F)F)c2)cc1Nc1nccc(-c2cccnc2)n1
inactive: Potency (SKOV3) | Potency (Tov-21-G) | Potency (Tov112D)
